Compound activity deposited in PubChem BioAssay by several laboratories.
Shown are actives, neighbours in structure and some others; about 3.3% of the full set was active somewhere.
ERb coact inh – inhibitors of ERβ-SRC1 coactivator interaction, primary screen, biochemical, TR-FRET, ERβ LBD, SRC-1 peptide. TR-FRET ER-beta LBD / SRC1-Cy5 peptide binding; receptor agonist-loaded with 1 µM estradiol. Estrogen receptor beta (Homo sapiens), Q92731. inhibition, % at 25.6 µM. hit rate 1.3% among 86,000;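 active means compounds whose percent inhibition of the receptor-coactivator binding signal exceeds about 50% in the single-dose screen, limit read from the data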;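 further: 0% = receptor plus peptide wells without compound and 100% = peptide-only wells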
ERa SRC1 inh – ERα–SRC-1 coactivator interaction inhibitors, primary screen, biochemical, TR-FRET, ERα LBD, estradiol-bound; TR-FRET ER-alpha LBD / SRC-1 peptide; Estrogen receptor (Homo sapiens), P03372; inhibition, % at 25.6 µM; hit rate 1.7% among 86,000; in the data active means inhibition above about 50%;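 further: 0% = receptor plus peptide control and 100% = peptide only without receptor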
ERa SRC1 pot – enhancers of ERα–SRC-1 coactivator binding, primary screen, biochemical, TR-FRET, ERα LBD, low estradiol; TR-FRET ERalpha-LBD/SRC-Cy5 coactivator binding, 2 h; 100 = basal binding, no effect; AID 639, 2007; hit rate 1.3% among 86,000; coactivator binding (% of control), % at 25.6 µM; in the data active means activity above about 200%;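 further: binding measured in presence of low estradiol as agonist stimulus; 0% = peptide alone without receptor and 100% = receptor with peptide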
PLK1 kinase inh – human PLK1 kinase inhibitors, primary screen, biochemical, TR-FRET; Serine/threonine-protein kinase PLK1 (Homo sapiens), P53350; recombinant PLK1 kinase, TR-FRET peptide phosphorylation; inhibition, % at 10 µM; hit rate 0.53% among 97,000; AID 619, 2007;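 active means inhibition of 50% or more in the single-concentration screen; inactive means inhibition below 50%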;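 further: 0% = DMSO max control and 100% = H-89 dihydrochloride min control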
Target sequence (P53350 whole entry, looked up): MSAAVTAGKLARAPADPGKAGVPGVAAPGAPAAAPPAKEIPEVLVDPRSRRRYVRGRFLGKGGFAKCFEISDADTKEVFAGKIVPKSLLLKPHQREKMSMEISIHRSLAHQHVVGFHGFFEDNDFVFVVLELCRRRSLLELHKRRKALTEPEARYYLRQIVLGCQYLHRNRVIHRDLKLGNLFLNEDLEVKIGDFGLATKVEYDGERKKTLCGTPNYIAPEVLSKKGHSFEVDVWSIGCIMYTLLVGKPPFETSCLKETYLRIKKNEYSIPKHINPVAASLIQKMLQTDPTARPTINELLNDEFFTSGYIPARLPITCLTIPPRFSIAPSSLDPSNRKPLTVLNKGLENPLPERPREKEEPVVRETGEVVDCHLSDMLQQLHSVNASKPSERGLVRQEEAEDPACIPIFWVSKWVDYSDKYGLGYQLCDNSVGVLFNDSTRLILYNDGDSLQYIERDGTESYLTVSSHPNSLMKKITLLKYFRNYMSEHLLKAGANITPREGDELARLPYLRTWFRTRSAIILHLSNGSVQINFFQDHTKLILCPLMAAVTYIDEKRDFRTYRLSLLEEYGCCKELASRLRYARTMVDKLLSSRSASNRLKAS
Smad3 inh – Smad3/FoxH1 peptide binding inhibitors, primary screen, biochemical, TR-FRET | Mothers against decapentaplegic homolog 3 (Homo sapiens), P84022 | TR-FRET Smad3/Dy647-FoxH1 peptide binding, europium anti-His | inhibition, % at 25 µM | hit rate 0.29% among 88,000;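 active means compounds that reduce the energy-transfer binding signal between the protein and its labelled peptide by more than half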;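 further: 0% = Smad3 plus labelled peptide maximal FRET and 100% = peptide-only background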
Plk1 PBD FP – Plk1 polo box domain binding inhibitors, primary screen, biochemical, fluorescence polarization. Plk1 PBD phosphopeptide binding. AID 693, 2007. inhibition, %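 (tested at about 20 µM)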. hit rate 0.13% among 97,000; in the data active means inhibition above about 34%, passing the limit was not always enough
Redox H2O2 DR – redox cycling hydrogen peroxide generation, dose response, artefact control for Plk1 PBD inhibitor project, biochemical; shares compounds with Plk1 PBD FP; redox cycling H2O2 generation, DTT, counter-screen; EC50, µM; 120 tested, under 10 active; AID 876, 2007; call rule not given here
Starred values were filed as active, the others as inactive; / = no result given.

SMILES	ERb coact inh	ERa SRC1 inh	ERa SRC1 pot	PLK1 kinase inh	Smad3 inh	Plk1 PBD FP	Redox H2O2 DR
Cc1ccn(C(=O)c2ccc(NC(=O)C3CCCCC3)cc2)n1	-15	-12	102	-16	6	-15	/
CS(=O)(=O)N1CCN(C/C=C/c2ccccc2)CC1	5	8	95	8	7	47*	>50
Cc1nc2ccccc2n1CCC(=O)O	-3	-6	82	4	7	-19	/
COc1ccc(N(C)C2=NS(=O)(=O)c3ccccc32)cc1	4	-2	173	6	-21	54*	>50
Cc1ccc2oc(-c3ccc(NC(=O)c4ccc5c(c4)OCO5)cc3)nc2c1	/	/	/	-19	/	27	/
O=C1CCN2C=Nc3cccc4ccc1c2c34	/	/	/	-20	/	51*	>50
CC1CCCC(NC2CCCCNC2=O)C1 (stereo not given)	-7	-3	115	-2	1	43*	>50
Cc1ccc(NCc2nnc(SCC(=O)NCc3ccco3)n2CC2CCCO2)cc1Cl (stereo not given)	-1	-3	109	-5	2	0	/
CC(=O)O[C@H]1CC[C@@]2(C)[C@@H](CC[C@H]3[C@H]2CC(=O)[C@]2(C)[C@@H]3C[C@H]3CC(C)=CC(=O)[C@@H]32)C1	/	/	/	/	15	/	/
C/C(=C\C(=O)Nc1cc(C)on1)c1ccccc1	-13	-21	123	-8	6	40*	>50
Cn1c(CSCc2ccc(Cl)cc2)nnc1SCC(=O)Nc1nccs1	-10	-14	107	13	-7	-4	/
COc1cc(C(=O)Nc2cc(C)ccn2)cc(OC)c1OC	4	-6	90	-9	-1	-10	/
CCC(C)c1ccc(NC(=O)C2CC2)cc1 (stereo not given)	10	-4	89	-12	-2	63*	>50
C=CCn1c2ccccc2c2nnc(SCc3ccc4nonc4c3)nc21	1	5	90	-6	3	50*	>50
CC(C)(C)OC(=O)N1CCC(C(=O)N2CCC[C@H]2C(=O)O)CC1	-5	-4	117	-9	-5	10	/
CNC(=O)CC(C(=O)O)c1ccc(OCC(C)C)cc1 (stereo not given)	1	-5	107	-4	-7	64*	>50
COC(=O)CCc1c(C)[nH]c(=S)[nH]c1=O	-11	-10	112	-7	-6	45*	>50
COC(=O)c1ccccc1NC1=C/C(=N\S(=O)(=O)c2cccs2)c2ccccc2C1=O	6	2	94	7	26	56*	>50
COc1ccccc1-n1c(CNc2ccc(F)cc2)nnc1SCC(=O)Nc1cc(C)on1	3	1	104	-6	-2	11	/
Oc1c(Cl)cc(C(c2cc(Cl)c(O)c(Cl)c2)C(c2cc(Cl)c(O)c(Cl)c2)c2cc(Cl)c(O)c(Cl)c2)cc1Cl	/	/	/	/	-7	/	/
O=[N+]([O-])c1ccc(S(=O)(=O)Cc2ccccc2)c2nonc12	/	/	/	/	4	/	/
CO/N=C/NC(=O)C1=NOC(CNc2ncc(C(F)(F)F)cc2Cl)C1 (stereo not given)	-12	1	125	0	-10	7	/
CCC(=O)Nc1ccccc1C(=O)NC1CCCCC1	-15	-7	96	-12	-2	41*	>50
Cc1cc(NC(=O)c2ccc(S(=O)(=O)N3CCCC3)cc2)nc2c1c(=O)oc1ccccc12	-1	4	132	-55	-17	-14	/
CCn1c(SCC(=O)Nc2nnc(C)s2)nc2c(c1=O)SC(C)C2 (stereo not given)	-5	-4	102	/	9	/	/
SMILES	ERb coact inh	ERa SRC1 inh	ERa SRC1 pot	PLK1 kinase inh	Smad3 inh	Plk1 PBD FP	Redox H2O2 DR
CCOc1ccccc1N1CCN(C2=C(NS(=O)(=O)c3cccs3)C(=O)c3ccccc3C2=O)CC1	-3	-6	113	7	-2	59*	>50
CC(C)OCCCNC(=O)c1ccc(NC(=O)C2CCCO2)cc1 (stereo not given)	/	/	/	-7	/	35*	>50
O=C(O)CCC(=O)Nc1ccccc1C(=O)NC1CCCCC1	8	5	93	-7	4	-31	/
COc1ccc(C2=Nn3c(nnc3-c3ccccc3OC)SC2)cc1OC	/	/	/	-8	/	-1	/
O=C1CN(c2ccc(Br)cc2)C(=O)N1CC(=O)N1CCCc2ccccc21	1	2	115	-16	15	46*	>50
COc1ccc(-c2nc(SC)n(C(=O)c3ccco3)n2)cc1	20	32	127	-9	5	0	/
CCOCCCNC(=O)CCCOc1ccccc1	-2	-4	127	-8	3	43*	>50
